For 4 molecules, Potency and viability results are on record in PubChem BioAssay (NCATS).

Structures are written as SMILES. Records with an inconclusive call do not appear. A number with no mark means an inactive call. Active and inactive are the calls of the source. Calls come from the whole dose curve; as a rule, active = well fitted cell-killing curve with a large enough effect; inconclusive = small, poorly fitted or top-dose-only effect, or effect the other way; inactive = no such curve, though single readings can be large or run the other way.

Test [1] can be described thus: Quantitative High-Throughput drug screen in 47 multiple myeloma cell lines against the NCATS MIPE library collection: LP1_DSMZ cell viability assay (AID 1918982). Note: nearly all actives have a fitted effect of over 35% in size. The method, boiled down:
(§1)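 500 cells/well; MIPE 4.0 drugs pin-transferred; 48 h, 37C, 5% CO2. CellTiter-Glo, 5 min RT, luminescence. Controls: DMSO 100%, media 0%.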

Test [2] in a line: Quantitative High-Throughput drug screen in 47 multiple myeloma cell lines against the NCATS MIPE library collection: L363_DSMZ cell viability assay (AID 1918984). Note: nearly all actives have a fitted effect of over 40% in size. The method, boiled down:
as §1

The nature of test [3]: Quantitative High-Throughput drug screen in 47 multiple myeloma cell lines against the NCATS MIPE library collection: KMS34_JCRB cell viability assay (AID 1918985). Note: nearly all actives have a fitted effect of over 40% in size. The method, boiled down:
as §1

Test [4] is described as follows: Quantitative High-Throughput drug screen in 47 multiple myeloma cell lines against the NCATS MIPE library collection: XG6_PLB cell viability assay (AID 1919865). Note: nearly all actives have a fitted effect of over 40% in size. The method, boiled down: as §1
The nature of test [5]: Quantitative High-Throughput drug screen in 47 multiple myeloma cell lines against the NCATS MIPE library collection: OCIMY5_PLB cell viability assay (AID 1918988). Note: nearly all actives have a fitted effect of over 65% in size. Particulars: OCI-MY5 myeloma viability, ATP luminescence, 48 h. A digest of the protocol: as §1
Test [6] is described as follows: Quantitative High-Throughput drug screen in 47 multiple myeloma cell lines against the NCATS MIPE library collection: SKMM1_PLB cell viability assay (AID 1919863). For viability: series mostly up to about 46 µM. Note: nearly all actives have a fitted effect of over 35% in size. To be noted: SKMM1 myeloma viability, CellTiter-Glo ATP, 48 h; viability: hits give low values. A digest of the protocol:
as §1

Test [7] can be described thus: Quantitative High-Throughput drug screen in 47 multiple myeloma cell lines against the NCATS MIPE library collection: U266_ATCC cell viability assay (AID 1919864). Note: nearly all actives have a fitted effect of over 35% in size. The method, boiled down: as §1
The nature of test [8]: Quantitative High-Throughput drug screen in 47 multiple myeloma cell lines against the NCATS MIPE library collection: KMS28PE_JCRB cell viability assay (AID 1918983). Note: nearly all actives have a fitted effect of over 35% in size. Particulars: KMS28PE multiple myeloma viability, CellTiter-Glo ATP, 48 h. The method, boiled down: as §1
Test [9] can be described thus: Quantitative High-Throughput drug screen in 47 multiple myeloma cell lines against the NCATS MIPE library collection: OCIMY7_PLB cell viability assay (AID 1918987). Note: nearly all actives have a fitted effect of over 65% in size. To be noted: OCI-MY7 myeloma viability, CellTiter-Glo ATP, 48 h. The method, boiled down:
as §1
A general note: In ATP-based viability assays light output follows the ATP content of the culture.

The nature of test [10]: Quantitative High-Throughput drug screen in 47 multiple myeloma cell lines against the NCATS MIPE library collection: OPM1_PLB cell viability assay (AID 1918989). Note: nearly all actives have a fitted effect of over 40% in size. An excerpt:
PI: Beverly A. Mock Ph.D.
Laboratory of Cancer Biology and Genetics,
Center for Cancer Research, National Cancer Institute,
National Institute of Health, Bethesda, Maryland
Drug resistance and disease progression are common in multiple myeloma (MM) patients, underscoring the need for new therapeutic combinations. […] We hypothesized that effective combinations would reduce MYC expression and enhance p16 activity. […] These preclinical data identify potentially useful drug combinations for evaluation in drug-resistant MM and reveal potential mechanisms of combined drug sensitivity.
Described herein is the primary MIPE qHTS used to cherrypick compounds. Validated compounds were then further tested for potential synergistic activiy.
[1] […]
5; Detector; 425V; Luminescence; Viewlux PerkinElmer. […]
1. […] Briefly, the corresponding myeloma cell lines were screened in 1,536-well plates with 500 cells, 5-uL per well for inhibition of cell viability (assessed by measuring ATP levels with CellTiterGlo). […]
5. Signal was measured as median relative luminescence units on a ViewLux (PerkinElmer) multiplate reader. […]
Potency is the fitted concentration of half-maximal effect.

As to `O=C(O)c1nn(Cc2ccc(Cl)cc2Cl)c2ccccc12`, the Potency result in test [1], in test [2], in test [3] and in test [4] was “inactive” in each case.
Turning to `COc1ccc(C(=O)N2CCCC2=O)cc1`, the Potency in [5] was 662 nM (active). For the same molecule, the viability in test [6] is 101%. The Potency result in test [7] and in [4] was “inactive” each time.
Turning to `C[C@@H]1C[C@@H]([C@H](O)CC2CC(=O)NC(=O)C2)C(=O)[C@@H](C)C1`, the Potency in test [1] was 118 nM (active); in test [8] it was 1180 nM (active); in [2] it was 743 nM (active); in [3], 118 nM (active); in test [9], 2640 nM (active); in test [5], 1660 nM (active). For the same molecule, the Potency in test [10] was 833 nM (active); in [6], 296 nM (active); in [7], 1050 nM (active); in test [4] it was 743 nM (active).
Regarding `COC(=O)C1=CCCN(C)C1`, the Potency result in test [1], in [2], in test [3], in [10] and in test [4] was “inactive” in each case.

As a reminder, the viability is a read-out of living cells in per cent, often relative to untreated cells.
